The values below come from PubChem BioAssay (EPA / NIEHS).

Several values for one entry are separate records, joined by “and”; a condition that tells them apart may be missing. Identical values can stand only once. Some structures have more than one record in an assay (separate samples or runs), and their calls can disagree. Activity calls are given as the source filed them. How the source made its calls: active means hit-call score of the fitted dose curve at least 0.9, where 1 is the maximum; inactive means score below 0.9.

In general, AC50 refers to the concentration at which the activity in the assay is half-maximal.

Read-out in this test: Urokinase-type plasminogen activator receptor (uPAR), PLAUR (gene 5329)
As to the kind of experiment: BSK_BE3C_uPAR: BioMAP Diversity Plus: BE3C Assay for Urokinase-type plasminogen activator receptor (uPAR) Biomarker Activity (AID 2283039).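 On outcome: uPAR protein level measured by ELISA on the cells; cells exposed to compound for one day before measurement.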 The settings on record: primary human bronchial epithelial cells; actives raise or lower the signal. The method, boiled down: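 A uPAR ELISA serves as the readout, taken 24 h after treating primary human bronchial epithelial cells. Responses in either direction are fitted against DMSO, which defines baseline activity.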
As for `O=C(O)C(F)(F)C(F)(F)C(F)(F)C(F)(F)C(F)(F)C(F)(F)C(F)(F)F`, the result was inactive. For `COP(=O)(OC)OC=C(Cl)Cl`, the concentration at half-maximal activity (AC50) was 6.12 µM (active). Turning to `COP(=S)(OC)Oc1ccc([N+](=O)[O-])cc1`, the result was inactive. For the molecule `O=C(NC(=O)c1c(F)cccc1F)Nc1ccc(OC(F)(F)C(F)OC(F)(F)F)c(Cl)c1` (configuration not stated), the result was inactive.

Regarding `CCc1ccc(C(=O)NN(C(=O)c2cc(C)cc(C)c2)C(C)(C)C)cc1`, the outcome was inactive. With `COC(=O)c1ccccc1S(=O)(=O)NC(=O)N(C)c1nc(C)nc(OC)n1`, the result was inactive.

In the case of `COC(=O)c1ccccc1CS(=O)(=O)NC(=O)Nc1nc(OC)cc(OC)n1`, the result was inactive. On the same count and under the same terms, as for `O=C(O)CCCOc1ccc(Cl)cc1Cl`, the entry is “inactive”; as for `O=[N+]([O-])/N=C1\NCCN1Cc1ccc(Cl)nc1`, “inactive”. Take `Cc1[nH]c(=O)n(C(C)(C)C)c(=O)c1Cl`: the result was inactive.

For `CC(C)(C)C(O)C(Oc1ccc(Cl)cc1)n1cncn1` (configuration not stated), the result was inactive.

As to `CCOCN(C(=O)CCl)c1c(C)cccc1CC`, the result was inactive. Consider `[2H]C1([2H])[n+]2ccccc2-c2cccc[n+]2C1([2H])[2H]`, for which the AC50 was 2.68 µM (active).

For `CCOc1nc(NC)nc(NC(=O)NS(=O)(=O)c2ccccc2C(=O)OC)n1`, the result was inactive. The same measure, in the same setting: as for `Cc1cc(C)nc(NC(=O)NS(=O)(=O)c2ccccc2C(=O)OC2COC2)n1`, the entry is “inactive”. As for `COc1nn(CSP(=S)(OC)OC)c(=O)s1`, the outcome was inactive. As to `Oc1ccc(Cl)cc1Cc1ccccc1`, the AC50 was 32.1 µM (active) [middle of 7 runs]. Consider `CCOC1Oc2ccc(OS(C)(=O)=O)cc2C1(C)C` (configuration not stated), for which the outcome was inactive.

Turning to `ClC1C(Cl)C(Cl)C(Cl)C(Cl)C1Cl` (configuration not stated), the result was inactive.

For the molecule `N#CN`, the result was inactive.

For `CC1(c2ccc(Oc3ccccc3)cc2)OC(=O)N(Nc2ccccc2)C1=O` (configuration not stated), the result was inactive. Same read-out and setting: for `CCCN(CCC)c1c([N+](=O)[O-])cc(C(F)(F)F)cc1[N+](=O)[O-]` the value was “inactive”; for `COc1cc(OC)nc(NC(=O)NS(=O)(=O)c2cc(NC=O)ccc2C(=O)N(C)C)n1`, “inactive”. Consider `O=S(=O)(O)C(F)(F)C(F)(F)C(F)(F)C(F)(F)C(F)(F)C(F)(F)C(F)(F)C(F)(F)F`, for which the AC50 was 33.2 µM (active) and 32.7 µM (active) and 6.81 µM (active); the outcome was inactive.

For the molecule `N#Cc1c(Cl)c(Cl)c(Cl)c(C#N)c1Cl`, the AC50 was 3.98 µM (active). On to `O=[N+]([O-])c1c(Cl)c(Cl)c(Cl)c(Cl)c1Cl`, for which the outcome was inactive.
